Holding throughout (test): DAPPL (digital affinity profiling via proximity ligation, sequencing); 10 mM Tris-HCl pH 7.5, 50 mM NaCl, 1 mM DTT, 4% glycerol, room temperature, 30 min; GST-TFs on glutathione beads, 16-mer random dsDNA library, 0.1% formaldehyde crosslink after washing; high values mean tight binding
In one assay the target is T1, FLI1 (Homo sapiens, UniProt Q01543 1-452).
T1 sequence: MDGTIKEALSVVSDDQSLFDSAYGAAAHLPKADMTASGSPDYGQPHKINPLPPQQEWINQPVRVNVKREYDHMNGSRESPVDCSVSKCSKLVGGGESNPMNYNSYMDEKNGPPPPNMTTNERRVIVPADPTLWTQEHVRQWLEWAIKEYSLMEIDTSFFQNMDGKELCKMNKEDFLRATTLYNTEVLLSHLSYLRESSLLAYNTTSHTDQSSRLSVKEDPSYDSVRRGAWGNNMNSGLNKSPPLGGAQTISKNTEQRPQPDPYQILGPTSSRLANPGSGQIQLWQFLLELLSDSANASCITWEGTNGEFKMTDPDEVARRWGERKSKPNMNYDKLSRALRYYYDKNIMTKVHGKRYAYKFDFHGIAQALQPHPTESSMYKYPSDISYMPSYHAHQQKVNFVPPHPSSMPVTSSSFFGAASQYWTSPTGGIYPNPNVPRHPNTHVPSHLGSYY
The settings on record: protein: recombinant; tags: N-terminal GST; dsDNA, one strand shown. Summed up: (§1)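 Pools were built from human transcription factors expressed in yeast as GST fusions, captured on glutathione beads and DNA-barcoded, along with a tag-only sample. Incubation with 200 nmole of a 16-mer random double-stranded DNA library lasted 30 min at room temperature in Tris/NaCl/DTT/glycerol buffer, and was followed by washing, 0.1% formaldehyde crosslinking, proximity ligation, PCR amplification and Illumina NextSeq500 sequencing. Binding signal is the quotient of each hexamer's read frequency for a factor and its frequency for the tag-only sample.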

The next assay deals with T2, ELK1 (Homo sapiens, UniProt P19419 1-428).
T2 sequence: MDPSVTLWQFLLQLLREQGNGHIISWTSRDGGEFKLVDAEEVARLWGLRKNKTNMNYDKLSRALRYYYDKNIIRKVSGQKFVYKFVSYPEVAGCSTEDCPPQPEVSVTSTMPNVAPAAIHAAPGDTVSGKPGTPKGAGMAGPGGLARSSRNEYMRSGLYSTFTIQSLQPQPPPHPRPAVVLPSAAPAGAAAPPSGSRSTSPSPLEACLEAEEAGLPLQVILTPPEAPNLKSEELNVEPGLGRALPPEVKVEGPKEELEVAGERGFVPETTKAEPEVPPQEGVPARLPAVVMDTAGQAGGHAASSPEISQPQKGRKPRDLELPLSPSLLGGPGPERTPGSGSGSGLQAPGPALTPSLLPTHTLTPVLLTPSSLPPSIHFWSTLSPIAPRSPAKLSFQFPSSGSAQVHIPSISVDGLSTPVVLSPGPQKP
The settings on record: protein: recombinant; tags: N-terminal GST; dsDNA, one strand shown. Summed up:
as §1

The target in a further assay is T3, GABPA (Homo sapiens, UniProt Q06546 1-454).
T3 sequence: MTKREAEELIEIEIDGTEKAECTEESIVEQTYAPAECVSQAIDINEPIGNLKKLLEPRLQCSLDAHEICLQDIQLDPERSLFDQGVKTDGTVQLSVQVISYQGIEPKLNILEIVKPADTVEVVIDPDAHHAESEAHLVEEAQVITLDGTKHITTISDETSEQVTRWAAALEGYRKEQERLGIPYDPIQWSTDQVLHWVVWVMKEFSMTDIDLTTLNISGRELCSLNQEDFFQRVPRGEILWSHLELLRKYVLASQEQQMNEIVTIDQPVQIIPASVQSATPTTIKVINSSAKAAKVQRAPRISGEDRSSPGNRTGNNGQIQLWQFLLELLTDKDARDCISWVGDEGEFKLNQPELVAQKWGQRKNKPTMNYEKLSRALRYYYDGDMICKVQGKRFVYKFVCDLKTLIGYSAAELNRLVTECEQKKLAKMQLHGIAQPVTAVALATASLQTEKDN
Particulars: protein: recombinant; tags: N-terminal GST; dsDNA, one strand shown. Summed up: as §1

In another assay the target is T4, ERG (Homo sapiens, UniProt P11308 1-479).
T4 sequence: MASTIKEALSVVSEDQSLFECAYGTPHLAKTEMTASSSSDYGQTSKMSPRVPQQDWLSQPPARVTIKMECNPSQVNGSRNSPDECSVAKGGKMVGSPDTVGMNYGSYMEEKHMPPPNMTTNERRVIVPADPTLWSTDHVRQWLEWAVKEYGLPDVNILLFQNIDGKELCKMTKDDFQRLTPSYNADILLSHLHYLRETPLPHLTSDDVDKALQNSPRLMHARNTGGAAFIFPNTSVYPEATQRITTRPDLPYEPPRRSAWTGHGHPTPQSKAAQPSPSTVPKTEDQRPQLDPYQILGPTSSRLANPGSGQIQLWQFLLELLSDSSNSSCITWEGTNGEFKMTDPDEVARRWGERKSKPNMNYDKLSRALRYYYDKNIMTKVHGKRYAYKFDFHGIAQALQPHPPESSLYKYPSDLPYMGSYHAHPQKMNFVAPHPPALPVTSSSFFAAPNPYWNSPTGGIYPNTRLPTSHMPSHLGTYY
The settings on record: protein: recombinant; tags: N-terminal GST; dsDNA, one strand shown. The method, boiled down: as §1

The target in the next assay is ELF1 (Homo sapiens, UniProt P32519 1-619). Particulars: protein: recombinant; tags: N-terminal GST; dsDNA, one strand shown. Summed up:
as §1

A further assay deals with T5, EHF (Homo sapiens, UniProt Q9NZC4 1-300).
T5 sequence: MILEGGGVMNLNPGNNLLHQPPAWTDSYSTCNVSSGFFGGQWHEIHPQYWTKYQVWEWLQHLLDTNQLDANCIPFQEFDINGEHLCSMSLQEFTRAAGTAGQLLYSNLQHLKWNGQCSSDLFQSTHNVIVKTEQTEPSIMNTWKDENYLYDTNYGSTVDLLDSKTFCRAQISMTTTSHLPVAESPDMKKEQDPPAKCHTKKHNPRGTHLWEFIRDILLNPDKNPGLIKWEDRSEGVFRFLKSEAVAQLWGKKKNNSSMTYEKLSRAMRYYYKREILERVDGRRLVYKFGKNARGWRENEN
Particulars: protein: recombinant; tags: N-terminal GST; dsDNA, one strand shown. Summed up:
as §1

The next assay has as its target SPI1 (Homo sapiens, UniProt P17947 1-270). The settings on record: protein: recombinant; tags: N-terminal GST; dsDNA, one strand shown. The method, boiled down: as §1
The target of a further assay is SPIB (Homo sapiens, UniProt Q01892 1-262). Particulars: protein: recombinant; tags: N-terminal GST; dsDNA, one strand shown. The method, boiled down: as §1
The next assay deals with T6, ELK3 (Homo sapiens, UniProt P41970 1-407).
T6 sequence: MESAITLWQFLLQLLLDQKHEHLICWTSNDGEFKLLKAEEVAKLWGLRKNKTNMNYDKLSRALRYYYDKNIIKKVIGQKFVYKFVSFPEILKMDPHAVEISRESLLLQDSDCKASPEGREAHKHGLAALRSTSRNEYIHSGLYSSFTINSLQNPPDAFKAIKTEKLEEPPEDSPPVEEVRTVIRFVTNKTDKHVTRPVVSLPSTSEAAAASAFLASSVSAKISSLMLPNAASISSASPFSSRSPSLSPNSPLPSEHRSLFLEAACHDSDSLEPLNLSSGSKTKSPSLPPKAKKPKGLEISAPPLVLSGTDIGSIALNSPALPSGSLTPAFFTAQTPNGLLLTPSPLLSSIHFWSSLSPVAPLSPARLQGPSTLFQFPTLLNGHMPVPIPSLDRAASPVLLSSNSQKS
Particulars: protein: recombinant; tags: N-terminal GST; dsDNA, one strand shown. The method, boiled down:
as §1

The next assay addresses T7, FEV (Homo sapiens, UniProt Q99581 1-238).
T7 sequence: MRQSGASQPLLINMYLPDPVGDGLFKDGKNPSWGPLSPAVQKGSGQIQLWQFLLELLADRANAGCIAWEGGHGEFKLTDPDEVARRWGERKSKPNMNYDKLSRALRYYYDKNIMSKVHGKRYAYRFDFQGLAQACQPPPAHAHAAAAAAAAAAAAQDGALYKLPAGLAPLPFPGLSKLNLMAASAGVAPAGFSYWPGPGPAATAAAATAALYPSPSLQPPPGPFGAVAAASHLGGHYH
The settings on record: protein: recombinant; tags: N-terminal GST; dsDNA, one strand shown. Summed up:
as §1

A further assay deals with ETV5 (Homo sapiens, UniProt P41161 1-510). Particulars: protein: recombinant; tags: N-terminal GST; dsDNA, one strand shown. The method, boiled down:
as §1

In the next assay the target is HSF1 (Homo sapiens, UniProt Q00613 1-529). Particulars: protein: recombinant; tags: N-terminal GST; chain copies: 3; dsDNA, one strand shown. Summed up: as §1
The target in another assay is T8, SPIC (Homo sapiens, UniProt Q8N5J4 1-248).
T8 sequence: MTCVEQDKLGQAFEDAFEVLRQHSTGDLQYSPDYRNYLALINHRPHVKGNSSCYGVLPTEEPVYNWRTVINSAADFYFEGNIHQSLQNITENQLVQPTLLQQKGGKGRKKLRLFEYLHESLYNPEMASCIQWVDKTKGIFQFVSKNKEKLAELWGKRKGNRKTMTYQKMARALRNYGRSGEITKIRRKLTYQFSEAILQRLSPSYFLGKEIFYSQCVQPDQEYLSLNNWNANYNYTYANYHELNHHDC
The settings on record: protein: recombinant; tags: N-terminal GST; dsDNA, one strand shown. The method, boiled down:
as §1

A further assay concerns the target ELF4 (Homo sapiens, UniProt Q99607 1-663). The settings on record: protein: recombinant; tags: N-terminal GST; dsDNA, one strand shown. The method, boiled down:
as §1

Another assay deals with T9, ELK4 (Homo sapiens, UniProt P28324-2 1-405).
T9 sequence: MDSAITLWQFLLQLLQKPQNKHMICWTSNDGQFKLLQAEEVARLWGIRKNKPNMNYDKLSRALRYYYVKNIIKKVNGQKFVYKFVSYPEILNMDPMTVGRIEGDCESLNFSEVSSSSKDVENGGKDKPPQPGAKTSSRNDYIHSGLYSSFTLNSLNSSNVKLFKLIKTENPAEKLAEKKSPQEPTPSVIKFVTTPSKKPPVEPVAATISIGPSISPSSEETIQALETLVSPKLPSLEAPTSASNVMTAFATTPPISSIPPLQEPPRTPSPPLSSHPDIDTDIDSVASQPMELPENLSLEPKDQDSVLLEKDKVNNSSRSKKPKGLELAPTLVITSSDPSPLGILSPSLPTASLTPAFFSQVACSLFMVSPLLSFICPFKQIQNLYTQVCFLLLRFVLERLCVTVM
The settings on record: protein: recombinant; tags: N-terminal GST; dsDNA, one strand shown. Summed up:
as §1

Another assay concerns the target T10, ETV2 (Homo sapiens, UniProt O00321 1-342).
T10 sequence: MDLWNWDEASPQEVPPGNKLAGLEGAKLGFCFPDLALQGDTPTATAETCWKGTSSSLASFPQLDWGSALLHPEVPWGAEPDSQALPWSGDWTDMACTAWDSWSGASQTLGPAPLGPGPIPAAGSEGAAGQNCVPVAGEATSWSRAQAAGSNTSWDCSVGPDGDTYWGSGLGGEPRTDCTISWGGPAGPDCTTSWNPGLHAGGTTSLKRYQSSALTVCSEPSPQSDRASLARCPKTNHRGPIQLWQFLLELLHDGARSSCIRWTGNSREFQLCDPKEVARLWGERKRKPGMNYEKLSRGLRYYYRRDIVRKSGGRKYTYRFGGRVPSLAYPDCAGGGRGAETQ
Particulars: protein: recombinant; tags: N-terminal GST; dsDNA, one strand shown. The method, boiled down: as §1

The target of another assay is T11, ELF3 (Homo sapiens, UniProt P78545 1-371).
T11 sequence: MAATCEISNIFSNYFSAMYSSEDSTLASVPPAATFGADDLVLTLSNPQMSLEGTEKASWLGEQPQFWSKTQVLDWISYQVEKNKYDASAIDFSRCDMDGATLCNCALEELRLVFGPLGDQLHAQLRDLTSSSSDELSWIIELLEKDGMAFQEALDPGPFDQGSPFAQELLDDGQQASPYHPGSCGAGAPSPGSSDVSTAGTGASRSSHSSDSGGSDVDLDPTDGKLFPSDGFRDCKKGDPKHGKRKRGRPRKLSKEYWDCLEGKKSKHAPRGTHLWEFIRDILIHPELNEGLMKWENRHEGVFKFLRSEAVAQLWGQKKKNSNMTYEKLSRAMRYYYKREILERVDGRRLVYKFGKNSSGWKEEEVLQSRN
The settings on record: protein: recombinant; tags: N-terminal GST; dsDNA, one strand shown. Summed up:
as §1

A further assay concerns the target CRX (Homo sapiens, UniProt O43186 1-299). The settings on record: protein: recombinant; tags: N-terminal GST; dsDNA, one strand shown. Summed up: as §1
In a further assay the target is ETV1 (Homo sapiens, UniProt P50549 1-477). The settings on record: protein: recombinant; tags: N-terminal GST; dsDNA, one strand shown. The method, boiled down:
as §1

Chain of ETV1 (P50549 whole entry): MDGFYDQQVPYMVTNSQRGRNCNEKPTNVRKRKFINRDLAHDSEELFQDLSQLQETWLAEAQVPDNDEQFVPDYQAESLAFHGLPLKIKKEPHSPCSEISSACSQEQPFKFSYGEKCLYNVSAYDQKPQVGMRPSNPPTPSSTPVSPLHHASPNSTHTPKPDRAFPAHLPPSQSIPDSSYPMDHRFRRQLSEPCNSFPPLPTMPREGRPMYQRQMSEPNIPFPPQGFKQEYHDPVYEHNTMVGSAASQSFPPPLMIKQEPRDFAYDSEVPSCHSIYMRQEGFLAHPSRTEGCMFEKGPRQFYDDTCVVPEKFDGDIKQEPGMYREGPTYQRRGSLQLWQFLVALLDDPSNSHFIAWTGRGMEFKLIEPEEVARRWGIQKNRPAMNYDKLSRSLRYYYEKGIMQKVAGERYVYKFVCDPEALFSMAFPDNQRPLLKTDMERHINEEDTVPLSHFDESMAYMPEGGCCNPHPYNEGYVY
Chain of CRX (O43186 whole entry): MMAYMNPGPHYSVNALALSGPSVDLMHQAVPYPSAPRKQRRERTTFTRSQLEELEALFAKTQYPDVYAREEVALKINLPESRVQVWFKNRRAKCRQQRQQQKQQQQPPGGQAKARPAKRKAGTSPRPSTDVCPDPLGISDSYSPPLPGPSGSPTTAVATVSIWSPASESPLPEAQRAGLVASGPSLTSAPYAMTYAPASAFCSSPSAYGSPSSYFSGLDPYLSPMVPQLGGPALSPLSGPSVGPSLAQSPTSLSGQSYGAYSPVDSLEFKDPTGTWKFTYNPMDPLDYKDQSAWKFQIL
Chain of HSF1 (Q00613 whole entry): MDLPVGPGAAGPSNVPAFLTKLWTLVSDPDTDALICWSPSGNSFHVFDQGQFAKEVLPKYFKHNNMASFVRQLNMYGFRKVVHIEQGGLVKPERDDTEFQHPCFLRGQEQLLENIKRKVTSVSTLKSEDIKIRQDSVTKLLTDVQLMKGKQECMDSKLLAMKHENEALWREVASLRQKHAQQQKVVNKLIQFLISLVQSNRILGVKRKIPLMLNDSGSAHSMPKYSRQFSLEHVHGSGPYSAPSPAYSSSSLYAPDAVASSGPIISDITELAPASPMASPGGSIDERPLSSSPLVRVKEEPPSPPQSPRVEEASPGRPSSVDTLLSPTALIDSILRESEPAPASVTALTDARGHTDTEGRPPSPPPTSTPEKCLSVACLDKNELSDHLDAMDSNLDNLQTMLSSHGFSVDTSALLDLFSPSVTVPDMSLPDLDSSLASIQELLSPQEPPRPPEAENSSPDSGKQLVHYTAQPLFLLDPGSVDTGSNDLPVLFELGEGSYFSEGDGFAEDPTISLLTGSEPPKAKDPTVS
Chain of ELF4 (Q99607 whole entry): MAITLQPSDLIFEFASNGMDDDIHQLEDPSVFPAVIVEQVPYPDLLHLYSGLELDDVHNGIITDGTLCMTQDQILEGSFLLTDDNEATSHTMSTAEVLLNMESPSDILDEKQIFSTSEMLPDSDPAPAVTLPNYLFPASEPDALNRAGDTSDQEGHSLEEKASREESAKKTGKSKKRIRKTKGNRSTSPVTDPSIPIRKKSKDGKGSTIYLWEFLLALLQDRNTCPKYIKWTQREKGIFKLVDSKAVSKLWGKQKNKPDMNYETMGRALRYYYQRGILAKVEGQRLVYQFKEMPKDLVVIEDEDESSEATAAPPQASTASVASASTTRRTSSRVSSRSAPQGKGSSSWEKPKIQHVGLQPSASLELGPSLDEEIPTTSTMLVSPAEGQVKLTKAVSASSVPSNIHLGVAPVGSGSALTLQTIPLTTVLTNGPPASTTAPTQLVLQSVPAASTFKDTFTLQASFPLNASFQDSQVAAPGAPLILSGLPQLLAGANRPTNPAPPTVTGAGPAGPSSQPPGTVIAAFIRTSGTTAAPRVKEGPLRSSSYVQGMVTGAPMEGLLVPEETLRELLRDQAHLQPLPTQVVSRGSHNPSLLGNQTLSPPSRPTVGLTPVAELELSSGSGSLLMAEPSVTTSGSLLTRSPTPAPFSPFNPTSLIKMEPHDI
Chain of ELF1 (P32519 whole entry): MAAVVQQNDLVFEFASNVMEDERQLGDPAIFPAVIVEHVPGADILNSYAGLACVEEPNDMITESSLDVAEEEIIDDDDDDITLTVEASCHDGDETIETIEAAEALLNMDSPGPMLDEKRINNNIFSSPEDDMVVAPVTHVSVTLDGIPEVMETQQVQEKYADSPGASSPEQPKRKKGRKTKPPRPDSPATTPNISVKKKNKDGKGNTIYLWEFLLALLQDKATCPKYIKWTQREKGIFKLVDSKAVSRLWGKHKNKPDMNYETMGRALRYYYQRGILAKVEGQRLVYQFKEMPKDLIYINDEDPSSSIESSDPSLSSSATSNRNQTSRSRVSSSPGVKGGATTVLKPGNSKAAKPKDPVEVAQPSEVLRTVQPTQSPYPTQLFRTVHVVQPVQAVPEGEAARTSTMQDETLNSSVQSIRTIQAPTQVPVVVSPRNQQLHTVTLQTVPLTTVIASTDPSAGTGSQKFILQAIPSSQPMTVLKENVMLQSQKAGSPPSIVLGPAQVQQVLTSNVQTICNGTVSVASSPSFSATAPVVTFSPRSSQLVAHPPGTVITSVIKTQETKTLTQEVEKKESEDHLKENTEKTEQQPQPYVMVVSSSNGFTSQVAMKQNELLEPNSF
Chain of SPIB (Q01892 whole entry): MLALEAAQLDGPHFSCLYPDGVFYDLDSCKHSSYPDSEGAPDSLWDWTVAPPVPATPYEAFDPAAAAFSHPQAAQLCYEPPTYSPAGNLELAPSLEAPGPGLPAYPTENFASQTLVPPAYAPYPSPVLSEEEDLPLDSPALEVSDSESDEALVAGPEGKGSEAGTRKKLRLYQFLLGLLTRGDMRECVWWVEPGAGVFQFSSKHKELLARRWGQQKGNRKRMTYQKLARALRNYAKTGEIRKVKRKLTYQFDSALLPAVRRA
Chain of ETV5 (P41161 whole entry): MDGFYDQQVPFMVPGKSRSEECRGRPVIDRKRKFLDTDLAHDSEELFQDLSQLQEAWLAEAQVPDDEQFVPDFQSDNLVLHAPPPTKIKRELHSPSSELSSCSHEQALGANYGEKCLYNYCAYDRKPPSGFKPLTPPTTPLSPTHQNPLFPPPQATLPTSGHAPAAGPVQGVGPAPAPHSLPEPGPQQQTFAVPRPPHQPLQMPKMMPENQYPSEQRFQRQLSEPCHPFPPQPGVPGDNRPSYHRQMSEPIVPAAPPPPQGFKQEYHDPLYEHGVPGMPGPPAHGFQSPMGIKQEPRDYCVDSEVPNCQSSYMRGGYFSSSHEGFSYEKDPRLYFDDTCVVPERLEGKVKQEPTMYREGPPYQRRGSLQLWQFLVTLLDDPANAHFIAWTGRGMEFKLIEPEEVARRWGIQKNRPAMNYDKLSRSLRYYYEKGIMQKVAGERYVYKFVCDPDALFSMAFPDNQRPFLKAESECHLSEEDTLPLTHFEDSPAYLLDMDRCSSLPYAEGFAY

Regarding GAACTT, the binding signal is 1.68 fold enrichment (6-mer frequency, TF over GST control) with FLI1; 1.65 fold enrichment (6-mer frequency, TF over GST control) with ELK1; 1.62 fold enrichment (6-mer frequency, TF over GST control) with GABPA; 1.58 fold enrichment (6-mer frequency, TF over GST control) with ERG; 1.7 fold enrichment (6-mer frequency, TF over GST control) with ELF1; 1.59 fold enrichment (6-mer frequency, TF over GST control) with EHF. The binding signal with SPI1 was 1.74 fold enrichment (6-mer frequency, TF over GST control); in the assay with SPIB, 1.69 fold enrichment (6-mer frequency, TF over GST control); in the assay with ELK3 it was 1.7 fold enrichment (6-mer frequency, TF over GST control); with FEV, 1.72 fold enrichment (6-mer frequency, TF over GST control); in the assay with ETV5, 1.66 fold enrichment (6-mer frequency, TF over GST control); with HSF1 it was 2.03 fold enrichment (6-mer frequency, TF over GST control). For the same sequence, the binding signal is 1.71 fold enrichment (6-mer frequency, TF over GST control) with SPIC; 1.52 fold enrichment (6-mer frequency, TF over GST control) in the assay with ELF4; 1.48 fold enrichment (6-mer frequency, TF over GST control) with ELK4; 1.44 fold enrichment (6-mer frequency, TF over GST control) with ETV2; 1.5 fold enrichment (6-mer frequency, TF over GST control) in the assay with ELF3; 1.32 fold enrichment (6-mer frequency, TF over GST control) with CRX. In addition, in the assay with ETV1, the binding signal was 1.68 fold enrichment (6-mer frequency, TF over GST control).

The values are drawn from PMC7862700, “An all-to-all approach to the identification of sequence-specific readers for epigenetic DNA modifications on cytosine”.
